Screening results as filed in PubChem.
Only some compounds are listed: those with a hit (about 7% of all), similar ones and a draw of the others.
HP1b chromo inh: HP1-beta chromodomain-methylated histone interaction inhibition; AID 540317; P83916; AlphaScreen HP1-beta / biotin-H3K9me3 peptide binding; 390,000 compounds, 0.56% hits; Potency, µM (top dose mostly 114 µM), for inactives: at the top dose activity change, negative = inhibition, hits mostly inhibitors; also: potency is read from the fitted curve at half-maximal effect; nearly all actives have a fitted effect of over 70% in size
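HP1-beta protein (50 nM final) preincubated 30 min at room temperature with biotinylated H3(1-18)K9me3 peptide (50 nM) in PBS pH 7.4, 0.01% Tween-20, then compound added for 30 min. AlphaScreen streptavidin donor/nickel chelate acceptor beads (10 ug/mL final), 30 min dark, luminescence read.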
BAZ2B block: blocks human BAZ2B; AID 504333; AlphaScreen BAZ2B-H3K14Ac peptide displacement; Potency, µM (series often up to 114 µM), without a hit: at the top dose activity change, negative = inhibition, hits mostly inhibitors; 360,000 compounds, 4.4% hits; also: potency is read from the fitted curve at half-maximal effect; % is scaled to controls: 0 for no effect and ±100 for the full control effect; nearly all actives have a fitted effect of over 60% in size
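AlphaScreen luminescence quantifies BAZ2B engagement of H3K14Ac peptide; the protein and biotinylated peptide are both at 50 nM final, buffer PBS pH 7.4 with 0.01% Tween-20, all steps at room temperature.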
GCN5L2 inh: GCN5L2 (KAT2A) acetyltransferase inhibition. AID 504327. GCN5L2 HAT assay, ThioGlo1 CoA-SH fluorescence. Potency, µM (titrated, usually from 58.9 µM), for the others: at the highest dose activity change, negative = inhibition, most hits filed as inhibitors. 390,000 compounds, 0.21% hits; also: potency is read from the fitted curve at half-maximal effect; % is scaled to controls: 0 for no effect and ±100 for the full control effect
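GCN5L2 (20nM final) in 50mM HEPES, 0.1mM EDTA pH 7.5, 0.01% Tween-20 was preincubated 15 min at room temperature with compound, then given ThioGlo1 (50uM), H3(1-25) peptide (75uM) and acetyl-CoA (70uM); CoA-thiol fluorescence (Ex340/Em540) was read at 0 and 20 min.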
PLK1 PBD block: blocks phosphopeptide binding to human PLK1 polo-box domain; Potency, µM, for the others: max response, negative = inhibition, actives largely listed as inhibitors; AID 720504; P53350; Plk1 PBD binding of FITC phosphopeptide, fluorescence polarization; 360,000 compounds, 2.8% hits; also: potency is read from the fitted curve at half-maximal effect; series mostly up to about 57 µM; % is scaled to controls: 0 for no effect and ±100 for the full control effect; nearly all actives have a fitted effect of over 65% in size
Target sequence (P53350 whole entry, looked up, the tested form may be a part): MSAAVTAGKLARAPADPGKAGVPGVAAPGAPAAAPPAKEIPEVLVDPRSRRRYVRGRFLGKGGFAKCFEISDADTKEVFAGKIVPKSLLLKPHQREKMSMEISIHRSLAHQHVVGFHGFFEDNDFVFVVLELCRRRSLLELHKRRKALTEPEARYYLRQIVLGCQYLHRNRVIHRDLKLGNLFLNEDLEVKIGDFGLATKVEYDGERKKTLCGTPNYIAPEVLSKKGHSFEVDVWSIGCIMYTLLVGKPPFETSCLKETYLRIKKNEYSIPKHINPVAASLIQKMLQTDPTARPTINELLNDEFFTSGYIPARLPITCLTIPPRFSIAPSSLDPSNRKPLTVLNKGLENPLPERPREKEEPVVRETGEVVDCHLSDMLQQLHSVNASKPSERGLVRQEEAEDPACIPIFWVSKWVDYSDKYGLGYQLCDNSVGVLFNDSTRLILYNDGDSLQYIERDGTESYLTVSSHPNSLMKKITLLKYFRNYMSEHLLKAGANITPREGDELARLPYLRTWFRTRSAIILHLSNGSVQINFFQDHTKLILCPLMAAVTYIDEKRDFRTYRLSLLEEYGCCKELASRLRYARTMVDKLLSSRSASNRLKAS
PI5P4Ka inh: inhibitors of human PI5P4K alpha. AID 652105. max response, %. P48426. 330,000 compounds, 1.2% hits. PI5P4Kalpha enzyme, ADP-Glo luminescence, 60 min; stronger effect = lower value; active = max response of -50% or lower; inconclusive = between -30% and -50%; inactive = -30% or higher; also: value at the top dose of about 77 µM; % is scaled to controls: 0 for no effect and ±100 for the full control effect
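Reactions run in 0.038 M HEPES pH 7.4, 0.28 mM EGTA, 0.1% CHAPS and 5% DMSO, with PI5P4Kalpha, substrate, compound and 5 microM ATP final, one hour at room temperature. Readout is ADP-Glo luminescence.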
JMJD2A Tudor: blocks the human JMJD2A Tudor domain | 390,000 compounds, 4.4% hits | AlphaScreen JMJD2A-Tudor / H3K4me3 peptide binding | Potency, µM (doses to about 114 µM), for the others: at the highest dose activity change, negative = inhibition, actives largely listed as inhibitors | O75164; also: potency is read from the fitted curve at half-maximal effect; % is scaled to controls: 0 for no effect and ±100 for the full control effect; nearly all actives have a fitted effect of over 50% in size
* marks the source's active call; other numbers are inactive results; ? = inconclusive; nt = not tested or not shown; ! = a repeat was not active; [ ] = remark or other dose. Unless noted, calls follow the shape of the dose curve; as a rule, active = well fitted curve in the direction sought with a large enough effect; inconclusive = small, poorly fitted or top-dose-only effect, or another doubt; inactive = no such curve, though single readings can be large; an effect the other way counts as inactive or inconclusive.

SMILES	HP1b chromo inh	BAZ2B block	GCN5L2 inh	PLK1 PBD block	PI5P4Ka inh	JMJD2A Tudor
Cc1ccc(NC(=S)/C(=C(\[O-])c2ccc(F)cc2)[n+]2ccccc2)cc1	?	?	0%	-21%	-28	?
COc1ccc(NC(=O)CN(C)CC(=O)Nc2cccc(F)c2)cc1S(=O)(=O)N1CCCCC1	?	nt	nt	2%	-4	2.8µM*
CC(C)c1nc2ccccc2n1CC(O)COC1CCCCC1 (configuration not stated)	27%	-10%	4%	4%	-6	2%
CC(C)c1ccc(O)c(NC(=O)c2ncn[nH]2)c1	32%	?	-3%	-5%	-15	-17%
Cc1nc2sc(C(c3ccco3)N3CCN(c4ccccc4F)CC3)c(O)n2n1 (configuration not stated)	10%	-30%	-2%	-4%	nt	-18%
COc1ccc2c(c1)cc1c(=O)n(CC(=O)NCc3ccco3)nc(C)n12	17%	2%	1%	nt	nt	-18%
O=C(CSc1ccccn1)Nc1cccc([N+](=O)[O-])c1	-1%	-15%	-9%	19µM*	?	-25%
Cc1ccc(C)c(NC(=O)Cn2ncc3c(C)n(Cc4ccc(F)cc4)c(C)c3c2=O)c1	36%	5%	-7%	nt	nt	1%
CN1C2=CC=CC=CC2=[N+](C)C12C=CC(=[N+]([O-])[O-])C=C2[N+](=O)[O-] (configuration not stated)	?	35µM*	-5%	-19%	7	-28%
COc1cc(Br)c(-c2sc(Nc3ccccc3)n[n+]2-c2ccc(F)cc2)cc1OC	-5%	?	1%	-29%	-24	79µM*
CC(C)CCn1c(=O)c2ccccc2n2c(=S)[nH]nc12	71µM*	45µM*	-4%	-16%	-10	3.5µM*
S=c1[nH]nc(CCc2nc3ccccc3[nH]2)n1-c1cccc(Cl)c1	20%	-8%	-3%	-14%	?	45µM*
COc1ccc(N=Nc2ccc(O)c3ncccc23)cc1	-19%	6.3µM*	-22%	-4%	-3	22µM*
Cn1c(-c2cnn(-c3ccccc3)c2-n2cccc2)n[nH]c1=S	13%	-37%	-22%	-4%	-6	8.9µM*
CCOc1cc(-c2nnc(NC(=O)C3=COCCO3)o2)cc(OCC)c1OCC	46%	-4%	-13%	-1%	8	-10%
N#C/C(C(N)=O)=c1/ccc2c(c1)N1C3=C(CCCC3)CC3CCCCC31N=2 (configuration not stated)	10µM*	3.5µM*	-1%	-21%	26	6.3µM*
COc1cc(/C=C2\CCC/C(=C\c3ccc(O)c(OC)c3)C2=O)ccc1O	?	?	?	-10%	-8	28µM*
O=C(CN1C(=O)CSc2ccc(S(=O)(=O)N3CCCC3)cc21)NCc1ccccc1Cl	15%	-17%	-7%	nt	nt	-18%
COc1ccccc1CN(C)CC(=O)Nc1cccc(S(=O)(=O)N2CCCC2)c1	-17%	nt	1%	4%	-10	0.79µM*
CCn1c(-c2ccc(Cl)cc2)n[nH]c1=S	-3%	3%	4%	-19%	nt	5µM*
CCN(CC)C(=O)c1sc2nc(Cc3ccccc3)[nH]c(=O)c2c1C	2%	-21%	-2%	30µM*	-29	?
CC(Sc1nc(-c2ccccc2)cc(C(F)(F)F)n1)C(=O)O (configuration not stated)	?	-4%	-9%	27µM*	14	-23%[11.4 µM]
Cc1cc(N2C(=O)c3ccccc3C2=O)no1	nt	nt	nt	nt	nt	-11%
Cc1cc(C)n(-c2nnc(NCc3ccc(Cl)cc3)nn2)n1	?	?	-5%	-25%	-7	40µM*
Cc1ccccc1OCCn1ccnc1	49%	-12%	-1%	6%	1	-10%
SMILES	HP1b chromo inh	BAZ2B block	GCN5L2 inh	PLK1 PBD block	PI5P4Ka inh	JMJD2A Tudor
Cc1ccc2c(c1C)-c1c(ccc(C)c1C)C(=O)C2=O	16µM*	nt	nt	19µM*	7	50µM*
Cc1cc(C)n(-c2nc(C)nc(NCc3ccccc3)n2)n1	43%	-5%	-8%	3%	1	-19%
COc1cccc(Nc2nc3c(S(=O)(=O)c4cc(C)ccc4C)nnn3c3ccsc23)c1	22%	-12%	-8%	nt	nt	-10%
C/C(=N\NC(=O)c1cccc(Br)c1)c1cccnc1	32%	-32%	6%	-13%	0	-16%
CCc1cc(=O)[nH]c(-n2[nH]c(-c3ccccc3)cc2=O)n1	30%	-1%	-3%	-8%	-3	-10%
Nc1ccc2ccccc2c1N=Nc1ccccc1	13µM*	nt	nt	-4%	39	13µM*
CSC1=N/C(=C\c2ccc(Cl)cc2)C(=O)N1N(C)C	28%	-27%	-9%	0%	29	-5%
Cc1cnc(C(=O)N(CCCn2ccnc2)C2C(=O)Nc3ccccc3N=C2c2ccccc2)cn1 (configuration not stated)	nt	nt	nt	-6%	-5	nt
CCCCC(CC)C(=O)Nc1ccc(Nc2ccccc2)cc1 (configuration not stated)	-25%	?	-11%	-2%	-12	?
CCc1ccc(CNC(=O)c2cc3n(n2)CCCN(Cc2ccccc2)C3=O)cc1	68%	28%	-6%	nt	nt	-13%
CC/C(O)=C1\C(=O)CCCC1=NCCc1c(C)[nH]c2ccc(C)cc12	-24%	?	0%	30µM*	-3	-7%[11.4 µM]
Cn1cccc1/C=N/N1CCN(Cc2ccccc2)CC1	?	50µM*	-10%	-4%	-4	?
CC1=C(C(=O)Nc2c(C)cc(C)cc2C)C2(CCN(C(C)C)CC2)OC1=O	37%	-12%	2%	nt	nt	2%
COc1cccc(C(O)c2ncc(-c3cccc4ccccc34)[nH]2)c1 (configuration not stated)	nt	nt	nt	-12%	2	nt
Cc1c(Cl)cccc1N(CC(=O)NC(C)c1ccccc1)S(C)(=O)=O (configuration not stated)	6%	7%	-12%	3%	-1	-15%
CN(Cc1ccccc1)C(=O)Cn1ncc2c3ccccc3n(Cc3cccc(Cl)c3)c2c1=O	-2%	?	-23%	nt	nt	?
O=C1C(NS(=O)(=O)c2cccs2)=C(N2CCN(c3ccccc3)CC2)C(=O)c2ccccc21	?	5.6µM*	-7%	-3%	5	28µM*
Cc1cnc(C(=O)OCC(=O)c2ccccc2)cn1	1%	-38%	-7%	-10%	-8	-12%
O=C(NCc1ccccn1)C1CC(=O)N(C2CCCC2)C1 (configuration not stated)	22%	nt	nt	-1%	-2	79µM*
CCOc1ccccc1NC(=O)COC(=O)CN(C)S(=O)(=O)c1ccc(C)cc1	7%	-21%	-11%	27µM*	3	89µM*
COc1ccc(C(=O)N/N=C/c2ccccn2)cc1	nt	nt	nt	-7%	2	nt
CCOC(=O)c1c(C)[nH]c(C)c1S(=O)(=O)NCC(=O)NCc1ccccc1C	13%	-4%	-16%	nt	nt	-13%
